Experimental data published in the supplement of paper PMC6555819.

Tested on: PPARg:RXRa 270nM:90nM, anti-RXR (NR concentration 270 nM, RXRa partner concentration 90 nM)
Experiment: PBM binding z-score (relative to random genomic background probes); higher = stronger binding; sequences stand for … in GC…GCGATTGACAGCGTAGAATGAAGG
Outline: (§1)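 Binding buffer was PBS pH 7.4 with 2% milk, 0.02% Triton X-100, 1 mM DTT, 0.2 mg/mL BSA and 0.4 mg/ml salmon testes DNA. In it, ligand-free nuclear receptor dimers were incubated 1 h on custom Agilent 4×180K protein-binding microarrays carrying double-stranded probes. Antibodies against each partner (one per run) detected binding, and z-scores were calculated against random background probes after regression normalization of scanned fluorescence.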

| Sequence | PBM binding z-score |
| --- | --- |
| AATACAGGGTCACTAGGCCAGAGTGGGTACGAAT | 6.63 |
| CCTCGGAGGACACCAGGAGGTCAGAGCTGCCAGA | 0.169 |
| CGAACTAGGTCAAAGGATAGTGAAAGGCGACGTA | 7.71 |
| TAGCCTAGGTCAAGCGGGCCAGTATAGTGTCGGC | 2.59 |
| ATATGTAGGTTAGAGTCATTCAGAAAGTAGGGAA | 4.03 |
| CGAACTAGGTCACCAGGACAGTTAAGAGGTTGGA | 6.67 |
| ATTTGTAGGTTATCGGGTCATTCAGTTTGCGCAT | 5.66 |
| CGAACTAGGTCAATGGACAGTGAAAGGCGACGTA | 6.17 |
| CGAACTAGGTCAAAGGACTGTGAAAGGCGACGTA | 7.84 |
| CCTTCTGGGCCATTCAGAGGTCATTGATCATATG | 2.79 |
| CGAACTAGGTCACCATGACAGTGAAGAGGTTGGA | 6.55 |
| CGAACTAGGTCACCAGGTCAGTGAAGAGGTTGGA | 7.31 |
| GCTGCTAGGTCAGGATGGTCAGCTAACGGGTACG | 1.04 |
| CGAACTAGGTCAAAGGACAGTGATAGGCGACGTA | 8.27 |
| CCTACTGGGCCATCAGGTGATTGATATCAACGTT | 1.63 |
| ATATGTATGTTAGGGTCATTCAGAAAGTAGGGAA | 3.99 |
| CGTCCAAGGTCAATGCTAGGCCAGTGAAAGCATT | 4.07 |
| ATATGTTGGTTAGGGTCATTCAGAAAGTAGGGAA | 3.69 |
| CGAGCTAGGTCAAAGGACAGTGAAAGGCGACGTA | 6.04 |
| GATACAGGGGCAAGGCCAGAGTACGCGTATTGAT | 0.31 |

| Sequence | PBM binding z-score |
| --- | --- |
| CGAACTAGGTCACCAAGACAGTGAAGAGGTTGGA | 6.46 |
| ATATGTAGGTTAGGGTCATTAAGAAAGTAGGGAA | 6.59 |
| TTACCAAGGTGAAAGGTCGTTGAAGCACGCCTTG | 8.52 |
| CGTCCGAGGTCAAAGGTCAGTGAAGAGATGACGG | 9.76 |
| AATACAGGATCACTAGGCCAGAGTAGGTACGAAT | 0.718 |
| ATATGTAGGTTAGGGTCATTCAAAAAGTAGGGAA | 7.02 |
| CGTCTAAGGTCAAGGTCAGTGAAAGAGACTCGAA | 6.78 |
| CGAACTAAGTCATCCAGGACAGTGAATACATTGA | 0.277 |
| CAAACTAGGTCACAGAGGTCAAACTCCGTGCGTA | 8.44 |
| CGTCCAAGGTCAGATAGGTCAGTGAATGCCGAGT | 3.09 |
| CAAACTAGGTCACGAAAGGTCAACGTCGAATGAC | 8.8 |
| CCTACAGGGCCAAAGGTCATTGATTCCAATGCTC | 8.45 |
| CGAACTAGGTAACCAGGACAGTGAAGAGGTTGGA | 2 |
| GATACAAGGTCAGCTAGAGGCCAGAGTATGGAAA | 3.5 |
| CCTACTGGGGCACGAAAGGTCATTGATTCAGTGA | 5.54 |
| GCATATAGGTAATTCAAGGTGAAAGTCCGATTGT | 1.51 |
| ACTCGGAGGACAAATGTCAGAGCTACGCCAGTGA | 1.99 |
| TCTCGGAGGACACGAAAGGTCAGAACTCGACATC | 2.1 |
| TAGCATAGGTCATGCGGGCCAGTATAGTGTCGGC | 4.44 |

Tested on: PPARg:RXRa 30nM:10nM, anti-RXR (NR concentration 30 nM, RXRa partner concentration 10 nM)
Experiment: as above
Outline: as §1

| Sequence | PBM binding z-score |
| --- | --- |
| AATACAGGGTCACTAGGCCAGAGTGGGTACGAAT | 3.08 |
| CCTCGGAGGACACCAGGAGGTCAGAGCTGCCAGA | -0.691 |
| CGAACTAGGTCAAAGGATAGTGAAAGGCGACGTA | 6.95 |
| TAGCCTAGGTCAAGCGGGCCAGTATAGTGTCGGC | 0.103 |
| ATATGTAGGTTAGAGTCATTCAGAAAGTAGGGAA | 1.69 |
| CGAACTAGGTCACCAGGACAGTTAAGAGGTTGGA | 4.77 |
| ATTTGTAGGTTATCGGGTCATTCAGTTTGCGCAT | 2.93 |
| CGAACTAGGTCAATGGACAGTGAAAGGCGACGTA | 3.76 |
| CGAACTAGGTCAAAGGACTGTGAAAGGCGACGTA | 7.28 |
| CCTTCTGGGCCATTCAGAGGTCATTGATCATATG | 0.927 |
| CGAACTAGGTCACCATGACAGTGAAGAGGTTGGA | 4.64 |
| CGAACTAGGTCACCAGGTCAGTGAAGAGGTTGGA | 5.4 |
| GCTGCTAGGTCAGGATGGTCAGCTAACGGGTACG | -0.242 |
| CGAACTAGGTCAAAGGACAGTGATAGGCGACGTA | 8.49 |
| CCTACTGGGCCATCAGGTGATTGATATCAACGTT | 0.102 |
| ATATGTATGTTAGGGTCATTCAGAAAGTAGGGAA | 1.85 |
| CGTCCAAGGTCAATGCTAGGCCAGTGAAAGCATT | 1.14 |
| ATATGTTGGTTAGGGTCATTCAGAAAGTAGGGAA | 1.7 |
| CGAGCTAGGTCAAAGGACAGTGAAAGGCGACGTA | 3.68 |
| GATACAGGGGCAAGGCCAGAGTACGCGTATTGAT | 0.0579 |

| Sequence | PBM binding z-score |
| --- | --- |
| CGAACTAGGTCACCAAGACAGTGAAGAGGTTGGA | 4.53 |
| ATATGTAGGTTAGGGTCATTAAGAAAGTAGGGAA | 4.1 |
| TTACCAAGGTGAAAGGTCGTTGAAGCACGCCTTG | 7.08 |
| CGTCCGAGGTCAAAGGTCAGTGAAGAGATGACGG | 8.58 |
| AATACAGGATCACTAGGCCAGAGTAGGTACGAAT | 0.264 |
| ATATGTAGGTTAGGGTCATTCAAAAAGTAGGGAA | 4.85 |
| CGTCTAAGGTCAAGGTCAGTGAAAGAGACTCGAA | 3.43 |
| CGAACTAAGTCATCCAGGACAGTGAATACATTGA | 0.283 |
| CAAACTAGGTCACAGAGGTCAAACTCCGTGCGTA | 7.14 |
| CGTCCAAGGTCAGATAGGTCAGTGAATGCCGAGT | 0.662 |
| CAAACTAGGTCACGAAAGGTCAACGTCGAATGAC | 7.57 |
| CCTACAGGGCCAAAGGTCATTGATTCCAATGCTC | 8.14 |
| CGAACTAGGTAACCAGGACAGTGAAGAGGTTGGA | 0.303 |
| GATACAAGGTCAGCTAGAGGCCAGAGTATGGAAA | 1.23 |
| CCTACTGGGGCACGAAAGGTCATTGATTCAGTGA | 2.79 |
| GCATATAGGTAATTCAAGGTGAAAGTCCGATTGT | 0.0519 |
| ACTCGGAGGACAAATGTCAGAGCTACGCCAGTGA | 0.613 |
| TCTCGGAGGACACGAAAGGTCAGAACTCGACATC | 2.51 |
| TAGCATAGGTCATGCGGGCCAGTATAGTGTCGGC | 0.97 |
